# Source: the supplement of paper PMC8728848
# Only a selection was taken, and the strongest signals are over-represented in it overall.
# B1: GS14009A-pdi-495-27-495 (Parabacteroides distasonis) (protein)
# chain: FEEVNTDPDSPTDVPTTNLLAYSLYYTSYRLYDRWFAMDEPMTFCGYASKMTYIDESRYNFRTGVQDTNWEYLYRILNNLKDIEKRATFNETPNMLNVSKVMQVHLMQVATDRWRDVPYTDAAKMTDGILQPKYDKQEDIYPGLLATLKEAADGFADGGSDDLGEGDLLFGGDIEKWQRYCNSMRLRLAMRISEVSPALAKETVEEVMGNPTKYPIMESNDDNAFFWWIGTDPNYYEPMADGYRTRKTEYCAADVIVDHMNTREDPRRSSYFQPTKESVEAGEPKYVGYTIGAKANAVASKYSIWGARFFTDLAGFSPYMRVAEPWFCVAEASMLGWNTGISAEDAYNKAVTYSMEENSVSAEDIADYLANAGKFTNDKKQIYYEEWVAMFKQGMEGWSLYRRTGVPDNLYPAPGRPANYSNHNVPPFRSPYPDKERNLNNANCAPFDAEVVDNLWGKQMWWDTRTGVH
# How the values were obtained:
# Assay in all cases: glycan array binding signal (z-score within array); higher = stronger binding
# Settings in all cases: glycan notation: IUPAC condensed, linker removed
# [1] = biological target: Gal3S(b1-3)[Fuc(a1-4)]GlcNAc
# Outline: (§1)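 Glycan array binding is given as a within-array Z-score, which can be read as non-binding when negative. The arrays, 3228 of them, came from the Consortium for Functional Glycomics database and were retained only where the protein sequence was available. Z-scores were averaged across arrays of the same protein sequence at different concentrations or buffers and across linkers.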
# [2] = biological target: GalNAc(b1-4)GlcNAc(b1-3)GalNAc(b1-4)GlcNAc
# Outline: as §1
# [3] = biological target: Glc(a1-4)Glc(a1-4)Glc(a1-4)Glc
# Outline: as §1
# GlcA(b1-6)Gal = biological target: GlcA(b1-6)Gal
# Outline: as §1
# [4] = biological target: GlcNAc(a1-4)Gal(b1-4)GlcNAc(b1-3)Gal(b1-4)Glc
# Outline: as §1
# [5] = biological target: GlcNAc(a1-4)Gal(b1-4)GlcNAc(b1-3)Gal(b1-4)[Fuc(a1-3)]GlcNAc(b1-3)Gal(b1-4)[Fuc(a1-3)]GlcNAc
# Outline: as §1
# [6] = biological target: GlcNAc(b1-2)[GlcNAc(b1-6)]Man(a1-6)[GlcNAc(b1-2)Man(a1-3)]Man(b1-4)GlcNAc(b1-4)[Fuc(a1-6)]GlcNAc
# Outline: as §1
# [7] = biological target: GlcNAc(b1-3)Gal(b1-4)GlcNAc(b1-3)Gal(b1-4)GlcNAc(b1-2)[GlcNAc(b1-3)Gal(b1-4)GlcNAc(b1-3)Gal(b1-4)GlcNAc(b1-6)]Man(a1-6)[GlcNAc(b1-3)Gal(b1-4)GlcNAc(b1-3)Gal(b1-4)GlcNAc(b1-2)Man(a1-3)]Man(b1-4)GlcNAc(b1-4)[Fuc(a1-6)]GlcNAc
# Outline: as §1
# [8] = biological target: GlcNAc(b1-3)Gal(b1-4)GlcNAc(b1-6)[GlcNAc(b1-3)Gal(b1-3)]GalNAc
# Outline: as §1
# GlcNAc(b1-6)GalNAc = biological target: GlcNAc(b1-6)GalNAc
# Outline: as §1
# Kdn(a2-3)Gal(b1-4)GlcNAc = biological target: Kdn(a2-3)Gal(b1-4)GlcNAc
# Outline: as §1
# [9] = biological target: Neu5Ac(a2-3)Gal(b1-3)GalNAc(b1-4)[Neu5Ac(a2-8)Neu5Ac(a2-3)]Gal(b1-4)Glc
# Outline: as §1
# [10] = biological target: Neu5Ac(a2-3)Gal(b1-3)[GlcNAc(b1-6)]GalNAc
# Outline: as §1
# [11] = biological target: Neu5Ac(a2-3)Gal(b1-4)GlcNAc(b1-2)[Neu5Ac(a2-3)Gal(b1-4)GlcNAc(b1-4)]Man(a1-3)[GlcNAc(b1-4)][Neu5Ac(a2-3)Gal(b1-4)GlcNAc(b1-4)Man(a1-6)]Man(b1-4)GlcNAc(b1-4)GlcNAc
# Outline: as §1
# [12] = biological target: Neu5Ac(a2-3)Gal(b1-4)GlcNAc(b1-3)Gal(b1-4)GlcNAc(b1-3)Gal(b1-4)GlcNAc(b1-2)Man(a1-3)[Neu5Ac(a2-3)Gal(b1-4)GlcNAc(b1-3)Gal(b1-4)GlcNAc(b1-3)Gal(b1-4)GlcNAc(b1-2)Man(a1-6)]GalNAc
# Outline: as §1
# [13] = biological target: Neu5Ac(a2-3)Gal(b1-4)GlcNAc(b1-6)GalNAc
# Outline: as §1
# [14] = biological target: Neu5Ac(a2-3)Gal(b1-4)[Fuc(a1-3)]GlcNAc
# Outline: as §1
# [15] = biological target: Neu5Ac(a2-3)Gal6S(b1-4)GlcNAc
# Outline: as §1
# [16] = biological target: Neu5Ac(a2-3)[GalNAc(b1-4)]Gal(b1-4)Glc
# Outline: as §1
# [17] = biological target: Neu5Ac(a2-6)Gal(b1-4)GlcNAc(b1-2)Man(a1-3)[Man(a1-6)]Man(b1-4)GlcNAc(b1-4)GlcNAc
# Outline: as §1
# [18] = biological target: Neu5Ac(a2-6)Gal(b1-4)GlcNAc(b1-2)Man(a1-3)[Neu5Ac(a2-3)Gal(b1-4)GlcNAc(b1-2)Man(a1-6)]Man(b1-4)GlcNAc(b1-4)GlcNAc
# Outline: as §1
# [19] = biological target: Neu5Ac(a2-6)Gal(b1-4)GlcNAc(b1-3)Gal(b1-4)GlcNAc(b1-3)Gal(b1-4)GlcNAc
# Outline: as §1
# [20] = biological target: Neu5Gc(a2-3)Gal(b1-4)GlcNAc
# Outline: as §1
binder,measurement,setting,value
B1,glycan array binding signal (z-score),[1],0.01
same,glycan array binding signal (z-score),[2],-0.71
same,glycan array binding signal (z-score),[3],-0.358
same,glycan array binding signal (z-score),GlcA(b1-6)Gal,0.626
same,glycan array binding signal (z-score),[4],-0.147
same,glycan array binding signal (z-score),[5],1.93
same,glycan array binding signal (z-score),[6],-0.199
same,glycan array binding signal (z-score),[7],2.44
same,glycan array binding signal (z-score),[8],0.415
same,glycan array binding signal (z-score),GlcNAc(b1-6)GalNAc,0.174
same,glycan array binding signal (z-score),Kdn(a2-3)Gal(b1-4)GlcNAc,-0.615
same,glycan array binding signal (z-score),[9],-0.25
same,glycan array binding signal (z-score),[10],-0.177
same,glycan array binding signal (z-score),[11],0.12
same,glycan array binding signal (z-score),[12],1.45
same,glycan array binding signal (z-score),[13],-0.512
same,glycan array binding signal (z-score),[14],-0.201
same,glycan array binding signal (z-score),[15],-0.508
same,glycan array binding signal (z-score),[16],-0.129
same,glycan array binding signal (z-score),[17],-0.647
same,glycan array binding signal (z-score),[18],-0.631
same,glycan array binding signal (z-score),[19],-0.311
same,glycan array binding signal (z-score),[20],-0.276
